# Hits are enriched below; roughly 27% of the tested compounds scored in any of these assays.
# sEH act – soluble epoxide hydrolase (human) activation. 91,000 tested, 0.04% active. purified human sEH enzymatic activity, activator screen. activation, % at 2 µM. P34913; in the data active = activation above about 37%
# Target sequence (P34913 whole entry, looked up): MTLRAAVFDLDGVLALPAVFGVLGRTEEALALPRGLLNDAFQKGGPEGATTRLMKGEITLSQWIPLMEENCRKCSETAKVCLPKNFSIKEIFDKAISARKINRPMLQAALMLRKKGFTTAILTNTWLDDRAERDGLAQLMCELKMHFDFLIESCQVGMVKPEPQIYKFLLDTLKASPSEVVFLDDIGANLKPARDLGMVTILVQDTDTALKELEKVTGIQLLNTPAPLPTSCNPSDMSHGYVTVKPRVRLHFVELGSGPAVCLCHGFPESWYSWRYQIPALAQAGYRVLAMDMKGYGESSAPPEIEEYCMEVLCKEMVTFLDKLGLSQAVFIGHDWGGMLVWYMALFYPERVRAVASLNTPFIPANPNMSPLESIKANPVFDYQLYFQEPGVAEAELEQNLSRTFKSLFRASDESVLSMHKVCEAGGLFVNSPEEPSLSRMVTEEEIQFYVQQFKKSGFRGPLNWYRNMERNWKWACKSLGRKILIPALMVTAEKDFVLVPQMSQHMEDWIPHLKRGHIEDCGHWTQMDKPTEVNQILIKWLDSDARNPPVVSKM
# CYP2C9 inhib – inhibitors of human CYP2C9; P11712; CYP2C9 Supersomes, luciferin-H conversion, luminescence; inhibition, % at 5 µM; 96,000 tested, 20% active;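 active = blocking of liver enzyme CYP2C9 beyond about 50% at 5 µM, limit read from the data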
# sEH inhibitor – soluble epoxide hydrolase (human) inhibition; P34913; recombinant human sEH enzymatic activity assay; inhibition, % at 2 µM; 91,000 tested, 0.34% active; AID 707; in the data active = inhibition above about 80%
# CYP2C9 activ – CYP2C9 (human) activation; recombinant CYP2C9, luciferin-H conversion, luminescence; active compounds read high; factor 1 = untreated enzyme, 0 = blocked; 96,000 tested, 1.4% active; P11712; AID 1024; activation factor at 5 µM;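 active = activation factor of 2 or more for CYP2C9 at a 5 µM dose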;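 note: 0 = sulfaphenazole-blocked wells and 1 = vehicle-only wells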
# CYP2C19 inh – blocks human cytochrome P450 2C19; 96,000 tested, 21% active; inhibition, % at 5 µM; P33261; CYP2C19 Supersomes, luciferin-H EGE luminescence, 30 min;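 active = CYP2C19 inhibition above a set limit at 5 µM in the primary screen, cut at about 50% in these data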;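 note: plate controls were negative control wells for no effect and 2.5 mM tranylcypromine positive control for full effect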
# CYP2C19 act – increases human CYP2C19 enzyme activity | P33261 | recombinant CYP2C19, luciferin-H EGE luminescence; active compounds read high; 0 = fully inhibited enzyme, 1 = untreated enzyme | activation factor at 5 µM | 96,000 tested, under 10 active | AID 1025;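 active = activation factor of at least 2 at 5 µM in the primary screen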;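 note: 0 = wells with 2.5 mM tranylcypromine and 1 = vehicle-only wells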
# Starred values were filed as active, the others as inactive; · = no result shown.
SMILES,sEH act,CYP2C9 inhib,sEH inhibitor,CYP2C9 activ,CYP2C19 inh,CYP2C19 act
Cc1ccc(O)c(NC(=O)c2ccco2)c1,11,35,-13,0.7,36,0.6
O=C(O)CCC(=O)NNC(=O)CCCOc1ccc(Cl)cc1Cl,-6,-25,8,1.2,-21,1.2
COc1cccc(NC(=O)c2oc3ccccc3c2NC(=O)c2ccc3c(c2)OCO3)c1,·,39,·,0.6,5,0.9
CCNC(=O)Nn1c(C)nnc1C,4,-18,-7,1.2,-16,1.2
CCOC(=O)C1CCCN(C(=O)c2ccc(OCC)cc2)C1 (stereo unspecified),·,6,·,0.9,38,0.6
CCCc1nc2ccc(NC(=O)NCCC(=O)OCC)cc2c(=O)n1Cc1cccc(Cl)c1,-30,12,30,0.9,11,0.9
CCOC(=O)C1CCCN(C(=O)C2CCN(S(=O)(=O)c3cnc[nH]3)CC2)C1 (stereo unspecified),·,87*,·,0.1,-2,1
COC(=O)c1cc(OC)c(OC)cc1NC(=O)c1ccoc1C,6,-5,-2,1,-5,1.1
N#CC1=C(N)NC(SCC(=O)Nc2ccc(Br)cc2)=C(C#N)C12CCCCC2,-43,96*,42,0,100*,0
O=C(c1ccco1)N1CCN(c2ncnc3c(-c4ccccc4)nsc23)CC1,7,14,-5,0.9,6,0.9
CCn1c(COc2ccc(Cl)cc2)nnc1SCc1ccc(C#N)cc1,-15,76*,18,0.2,76*,0.2
COc1ccc(Cl)cc1N/C(N)=N/c1nc(CSc2ccc(C)cc2)cc(=O)[nH]1,6,76*,-5,0.2,52*,0.5
Cc1onc(-c2ccccc2)c1C(=O)Nc1ccc(S(=O)(=O)NC2=NCCCCC2)cc1,11,12,-12,0.9,1,1
CC1CN(S(=O)(=O)c2ccc(NC(=O)CCN3C(=O)c4ccccc4C3=O)cc2)CC(C)O1 (stereo unspecified),-34,57*,35,0.4,1,1
Cn1nc(C(=O)Nc2cccc(C(F)(F)F)c2)ccc1=O,-1,-22,2,1.2,1,1
Cc1cccc(C)c1NC(=O)C1NC(=O)CC1c1ccccc1 (stereo unspecified),1,-7,2,1.1,6,0.9
CN(C)CCOCCSc1ccc(Cl)cc1,11,6,-12,0.9,13,0.9
CC(O)CCC(=O)NCCNC(=O)CCC(C)O (stereo unspecified),·,-15,·,1.1,-18,1.2
CCOC(=O)C1CCCN(C(=O)C2CCCN(S(=O)(=O)c3ccc4c(c3)oc(=O)n4C)C2)C1 (stereo unspecified),17,81*,-20,0.2,28,0.7
O=C(CSc1nccn1-c1ccccc1)N1CCc2ccccc21,8,15,-6,0.9,96*,0
COc1ccc(S(=O)(=O)N(CCc2ccccc2)CC(=O)N2CCOCC2)cc1,18,7,-18,0.9,25,0.8
CCOC(=O)c1sc2nc(SCC#N)n(CCCN3CCCC3=O)c(=O)c2c1C,-10,79*,11,0.2,55*,0.4
C=C(C)COc1ccc(-c2[nH]ncc2-c2ccccc2)c(O)c1,20,83*,-16,0.2,41,0.6
O=C(c1cc2c(s1)-c1ccccc1OC2)N1CCN(c2ccccn2)CC1,4,20,-6,0.8,17,0.8
CC(C)CCNC(=O)CN(C(=O)CCC(=O)Nc1ccccn1)c1ccc2c(c1)OCO2,21,58*,-22,0.4,46,0.5
SMILES,sEH act,CYP2C9 inhib,sEH inhibitor,CYP2C9 activ,CYP2C19 inh,CYP2C19 act
Cc1[nH]nc2c1C(c1cn[nH]c1-c1ccc(F)cc1)C(C#N)=C(N)O2 (stereo unspecified),6,13,-7,0.9,15,0.8
Cc1cc(C)nc(SCC(=O)c2cc3ccccc3oc2=O)n1,-1,27,6,0.7,58*,0.4
COc1ccc(NC2c3ccccc3C(=O)N2c2cccnc2)cc1Cl (stereo unspecified),·,58*,·,0.4,81*,0.2
Cc1cc(NC(=O)CSc2nc(-c3cccnc3)ccc2C#N)no1,·,48,·,0.5,33,0.7
COc1ccccc1C(=O)NC(C)C(c1cccs1)N1CCOCC1 (stereo unspecified),4,24,-1,0.8,51*,0.5
C/C(=N\NC(=O)c1ccccc1C)c1cccc([N+](=O)[O-])c1,1,13,1,0.9,39,0.6
CCn1c(SCc2ccc(C#N)cc2)nnc1-c1cccc(Cl)c1,-8,14,6,0.9,65*,0.3
COC(=O)C1(C(O)C(=O)c2ccc(C)cc2C)CCCCC1 (stereo unspecified),2,37,2,0.6,64*,0.4
O=C(COc1ccc(Br)cc1CO)Nc1ccccc1,7,71*,-6,0.3,89*,0.1
O=C(c1ccc(C(F)(F)F)cc1)c1c[nH]c(C(=O)NCCCn2ccnc2)c1,-12,88*,17,0.1,95*,0
CCc1ccc(N/C(SCc2ccccc2C)=C(/C#N)C(=O)NCc2ccco2)cc1,-5,64*,2,0.4,57*,0.4
Cc1nc2ccccn2c1/C(O)=C1\C(=O)C(=O)N(CCN2CCOCC2)C1c1cccs1 (stereo unspecified),·,11,·,0.9,1,1
Cc1cc(-n2c(SCCC#N)nnc2-c2cccnc2)ccc1Cl,·,-17,·,1.2,3,1
CCC(C)NC(=O)C(CCSC)NC(=O)c1ccccc1 (stereo unspecified),-14,35,15,0.6,26,0.7
O=C1C(Cl)=C(NCC2CCCO2)C(=O)N1CCc1ccccc1 (stereo unspecified),-5,66*,6,0.3,82*,0.2
C=CCn1c(SCc2c(C)noc2C)nc2sc3c(c2c1=O)CCCCC3,5,95*,0,0,56*,0.4
CCOC(=O)C1=C(C)NC(C)=C(C(=O)OCC)C1C(=O)OC1CCOC1=O (stereo unspecified),-1,-4,-1,1,28,0.7
O=S(=O)(c1ccccc1C(F)(F)F)N1CCOCC1,8,-48,-4,1.5,0,1
CCOC(=O)c1[nH]c2c(c1C)C(=O)CC(c1ccco1)C2 (stereo unspecified),·,60*,·,0.4,19,0.8
CCOC(=O)c1c(NC(=O)Cn2nnc(-c3ccc(Cl)cc3)n2)sc(CC)c1C,-4,74*,3,0.3,15,0.9

# Screening results deposited in PubChem BioAssay by several laboratories.
